Activity calls are given as the source filed them.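 Rule for the calls, unless noted: active = inhibition of the reporter signal at or above 50%; inactive = inhibition below 50%.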
Assays:
[1] = inhibitors of TNFa-induced NFkB p65 translocation, primary screen, imaging, HUVEC, MLSMR starter and 10KST1 sets (AID 438;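 active = inhibition above 20% together with a positive visual image hit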;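 note: compound added about 3h40 before a 20 min TNFalpha stimulation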;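 for inhibition: signal is the nuclear over cytoplasmic p65 intensity ratio per well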); settings: HUVEC TNFa-induced p65 nuclear translocation; cell count: measured here: nuclei count (cytotoxicity indicator), at 2.08 µM; inhibition: at 2 µM, stronger effect = higher value, 0% TNFa-plus-vehicle, 100% no-TNFa wells
[2] = inhibitors of mutant huntingtin aggregation, primary screen, imaging, exon1htt(103Q)mCFP cells, high-content imaging (AID 483;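 active = visual image review flags a hit and inhibition of aggregation exceeds 20%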;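 note: compound exposure lasted 3 days before fixation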;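 for nuclei count: percent of the per-plate median nuclei count of sample wells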); settings: exon1htt(103Q)mCFP cell line, aggregate imaging, at 2 µM; inhibition of aggregation: stronger effect = higher value; nuclei count: measured here: cell count, toxicity
[3] = inhibitors of E-selectin induction by TNFa, primary screen, imaging, HUVEC, immunofluorescence, MLSMR starter and 10KST1 sets (AID 487;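 active = visually confirmed hit in the image check and inhibition above 20%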;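 for inhibition: signal is fraction of cell area covered by stained E-selectin grains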;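 for nuclei count: 100% = median nuclei count of all wells on the same plate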); settings: HUVEC TNFalpha-induced E-selectin immunofluorescence imaging, at 2 µM; inhibition: stronger effect = higher value; nuclei count: measured here: cell number, toxicity
[4] = molecular target: Voltage-gated potassium channel subunit beta-2 (Rattus norvegicus) (UniProt P62483); assay: KvBeta enzyme negative modulators, primary screen, biochemical, NADPH fluorescence (AID 622;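 active = fluorescence slope higher than the sample average by over 3 SD, cut at about -0.22 in these data, passing the limit was not always enough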;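 note: slope of raw intensity against log time taken from 70 to 1610 s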); settings: recombinant KvBeta, 4-cyanobenzaldehyde reduction, at 10 µM, stronger effect = higher value
[5] = molecular target: Voltage-gated potassium channel subunit beta-2 (Rattus norvegicus) (UniProt P62483); assay: KvBeta positive modulators, primary screen, biochemical, NADPH fluorescence (AID 623;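 active = NADPH fluorescence slope more negative than the mean of all samples by about 3 SD, 99.7% confidence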;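 note: fluorescence intensity change per second fitted from 20 to 320 s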); settings: Recombinant KvBeta, NADPH fluorescence decrease slope, 10 min; at 10 µM; stronger effect = lower value
[6] = molecular target: Alpha-2C adrenergic receptor (Homo sapiens) (UniProt P18825); assay: modulators of alpha2C/GIRK thallium flux, primary screen, cell-based, HEK293 alpha2C/GIRK1/2 (AID 624;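 active = fluorescence slope after compound addition differing from the mean of all screened samples at 99.7% confidence, in either direction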;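 note: slope of fluorescence ratio to pre-addition baseline per second over 15 to 24 s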); settings: thallium flux BTC fluorescence, at 10 µM, actives lie on both sides
[7] = inhibitors of Sendai virus-induced IRF3 signaling, primary screen, TLR/RLR signaling modifier project, cell-based, Sendai virus stimulus, luciferase, 10K MLSCN set (AID 602276;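 active = inhibition at or above 50% at 10 µM; inactive = inhibition below 50%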;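 note: firefly luciferase from ISG56 promoter only with Renilla not read in this screen; 0% = Sendai virus plus DMSO and 100% = medium plus DMSO without virus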); settings: HEK293 RL24 IRF3 luciferase reporter, at 10 µM, stronger effect = higher value
[8] = inhibitors of poly I:C-induced TLR3 signaling, primary screen, cell-based, poly I:C stimulus, luciferase, 10K MLSCN set (AID 602277); settings: HEK293-TLR3 RL24 IRF3 luciferase reporter, at 10 µM, stronger effect = higher value

Voltage-gated potassium channel subunit beta-2 (Rattus norvegicus), sequence (P62483 whole entry, looked up): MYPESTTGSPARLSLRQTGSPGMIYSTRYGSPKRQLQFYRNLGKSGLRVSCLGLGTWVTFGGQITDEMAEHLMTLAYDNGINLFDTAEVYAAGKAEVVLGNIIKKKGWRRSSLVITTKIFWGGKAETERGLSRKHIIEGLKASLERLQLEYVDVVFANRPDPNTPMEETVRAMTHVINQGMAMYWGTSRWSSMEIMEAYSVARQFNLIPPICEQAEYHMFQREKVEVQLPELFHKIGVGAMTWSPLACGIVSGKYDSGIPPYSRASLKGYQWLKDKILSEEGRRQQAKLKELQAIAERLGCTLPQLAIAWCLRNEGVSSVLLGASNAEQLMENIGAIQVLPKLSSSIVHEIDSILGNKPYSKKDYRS
Alpha-2C adrenergic receptor (Homo sapiens), sequence (P18825 whole entry, looked up): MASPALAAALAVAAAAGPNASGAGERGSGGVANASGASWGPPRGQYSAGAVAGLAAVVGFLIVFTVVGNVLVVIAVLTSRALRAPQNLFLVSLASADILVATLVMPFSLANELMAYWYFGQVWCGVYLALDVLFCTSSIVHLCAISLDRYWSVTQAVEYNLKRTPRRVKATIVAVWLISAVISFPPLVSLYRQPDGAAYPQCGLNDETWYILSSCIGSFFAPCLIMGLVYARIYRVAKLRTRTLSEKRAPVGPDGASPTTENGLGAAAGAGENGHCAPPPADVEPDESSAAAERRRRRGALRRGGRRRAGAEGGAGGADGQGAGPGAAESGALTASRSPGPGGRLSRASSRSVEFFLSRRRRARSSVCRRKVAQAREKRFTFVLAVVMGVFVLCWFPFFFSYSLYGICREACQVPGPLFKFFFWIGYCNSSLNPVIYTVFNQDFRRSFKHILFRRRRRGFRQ

SMILES	cell count [1]	inhibition [1]	inhibition of aggregation [2]	nuclei count [2]	inhibition [3]	nuclei count [3]	fluorescence slope [4]	NADPH fluorescence slope [5]	slope [6]	inhibition [7]	inhibition [8]
CCCN(CCC)CCNC(=O)c1cc2c(=O)n(C)c3ccccc3c2n1C	627	0% (inactive)	-18.3% (inactive)	109%	-57.7% (inactive)	112%	-0.456 (inactive)	-7.5e-05 (inactive)	0.00528 (inactive)	27.9% (inactive)	68.2% (active)
CCOc1ccccc1C(=O)N1CCN(c2cccc(Cl)c2)CC1	460	24.4% (active)	-20.9% (inactive)	4%	-294% (inactive)	104%	-0.614 (inactive)	-5.4e-05 (inactive)	0.00344 (inactive)	9.54% (inactive)	87.8% (active)
Cc1nc(N2CCc3ccccc32)[nH]c(=O)c1CCC(C)C	345	-1.1% (inactive)	-19.6% (inactive)	112%	-114% (inactive)	135%	-0.439 (inactive)	-4.2e-05 (inactive)	0.00282 (inactive)	0.138% (inactive)	3.18% (inactive)
COc1ccc(-n2c(=O)c3c4c(sc3n3c(C)nnc23)CCCC4)cc1	415	3.3% (inactive)	4.3% (inactive)	100%	-7.4% (inactive)	116%	-0.35 (inactive)	-2.4e-05 (inactive)	0.00664 (inactive)	4.81% (inactive)	19.4% (inactive)
Cc1cccc(N2C(=O)CC(N3CCN(C(=O)c4ccccc4)CC3)C2=O)c1 (centres undefined)	408	19.1% (inactive)	1.1% (inactive)	106%	-12.6% (inactive)	118%	-0.412 (inactive)	-0.000104 (inactive)	0.00671 (inactive)	10.6% (inactive)	16.7% (inactive)
O=C(Nc1ccccc1C(F)(F)F)c1cc(S(=O)(=O)N2CCOCC2)ccc1F	415	2.8% (inactive)	12.8% (inactive)	62.3%	-247% (inactive)	107%	-0.619 (inactive)	2.6e-06 (inactive)	0.00704 (inactive)	8.22% (inactive)	21.8% (inactive)
O=C(CCCc1cccs1)Nc1nc2c(s1)CCCC2	613	9.3% (inactive)	-20.4% (inactive)	102%	-164% (inactive)	150%	-0.461 (inactive)	-2.9e-05 (inactive)	0.00629 (inactive)	-29.3% (inactive)	-48.8% (inactive)
O=c1oc2c3c4c(cc2s1)CCCN4CCC3	441	7.4% (inactive)	-6.4% (inactive)	100%	-17.7% (inactive)	119%	-0.463 (inactive)	-6e-05 (inactive)	0.00368 (inactive)	7.3% (inactive)	31.7% (inactive)
CCCCNC(=O)c1nnn(-c2ccccc2)c1N	311	3.9% (inactive)	8% (inactive)	110%	-11.4% (inactive)	120%	-0.568 (inactive)	2.4e-05 (inactive)	0.00585 (inactive)	-55.7% (inactive)	-166% (inactive)
CCS(=O)(=O)N1CCCC(c2nc(-c3cccc(OC)c3)no2)C1 (centres undefined)	730	-52% (inactive)	-9.9% (inactive)	92.1%	-66.1% (inactive)	104%	-0.535 (inactive)	1.2e-05 (inactive)	0.00638 (inactive)	-28.7% (inactive)	-59.2% (inactive)
COc1ccc(-c2nn3c(-c4cccc(C)c4)nnc3s2)cc1OC	525	10.3% (inactive)	-9.4% (inactive)	100%	-9.3% (inactive)	114%	-0.419 (inactive)	1.9e-05 (inactive)	0.00514 (inactive)	-18.2% (inactive)	-17.1% (inactive)
CCOC(=O)C(C)Sc1nnc(Cc2cc(=O)[nH]c(=O)[nH]2)n1-c1ccc(Cl)cc1 (centres undefined)	817	-6.8% (inactive)	4.6% (inactive)	107%	-37.1% (inactive)	99.1%	-0.615 (inactive)	5.1e-06 (inactive)	0.00534 (inactive)	15.5% (inactive)	12% (inactive)
COc1ccc(OCC(=O)Nc2cccc3ncccc23)cc1	629	-16.2% (inactive)	31.6% (inactive)	84.8%	23.2% (inactive)	95.6%	-0.622 (inactive)	-5.4e-05 (inactive)	0.00436 (inactive)	1.02% (inactive)	-8.12% (inactive)
O=C(Nc1cccnc1)c1ccc2c(c1)OCO2	696	-16.9% (inactive)	19.5% (inactive)	80.6%	-9.7% (inactive)	110%	-0.515 (inactive)	-3.5e-05 (inactive)	0.00618 (inactive)	-19.3% (inactive)	-49.8% (inactive)
